Compound activity: PubChem, several laboratories
PHOSPHO1 block – PubChem AID 1565. Phosphoethanolamine/phosphocholine phosphatase (Homo sapiens), Q8TCT1. recombinant PHOSPHO1, absorbance phosphatase assay. inhibition, % at 13.3 µM. actives 1.1% (n = 290,000); in the data active means inhibition above about 60%
CHT PAM – CHT positive allosteric modulators, primary screen, cell-based, membrane potential dye, choline EC20; B-score at 10 µM; CHT-expressing cells; stronger effect = higher value; LV-AA mutant CHT in HEK293 cells; AID 488977, 2010; actives 0.49% (n = 310,000);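 active means initial fluorescence not abnormally high and integrated response B-score, plate-corrected, over 3 SD above library mean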
Target sequence (Q9GZV3 whole entry, looked up): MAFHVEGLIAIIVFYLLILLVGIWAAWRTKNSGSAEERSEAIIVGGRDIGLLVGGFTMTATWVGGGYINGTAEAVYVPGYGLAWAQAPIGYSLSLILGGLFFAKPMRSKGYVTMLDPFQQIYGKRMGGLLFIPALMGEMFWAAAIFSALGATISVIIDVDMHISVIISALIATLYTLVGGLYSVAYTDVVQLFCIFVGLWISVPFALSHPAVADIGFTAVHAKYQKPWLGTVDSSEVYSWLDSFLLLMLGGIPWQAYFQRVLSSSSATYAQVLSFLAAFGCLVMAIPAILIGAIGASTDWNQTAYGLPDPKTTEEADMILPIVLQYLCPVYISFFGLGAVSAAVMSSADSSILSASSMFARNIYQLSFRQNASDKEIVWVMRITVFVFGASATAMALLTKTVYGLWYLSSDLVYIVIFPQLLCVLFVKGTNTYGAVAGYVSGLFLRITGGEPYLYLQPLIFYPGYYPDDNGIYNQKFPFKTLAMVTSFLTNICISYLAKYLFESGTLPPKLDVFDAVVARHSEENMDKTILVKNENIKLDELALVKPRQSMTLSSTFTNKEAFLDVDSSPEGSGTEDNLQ
CHT block – inhibitors of human choline transporter CHT; CHT-expressing cells, membrane potential dye, choline response; stronger effect = lower value; B-score at 10 µM; actives 0.86% (n = 310,000); AID 488975, 2010;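 active means B-score over 3 SD under the library average, and starting fluorescence ratio not unusually high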;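 further: choline stimulus applied at its EC90 after an EC20 pre-addition; B-score computed on integrated fluorescence ratio after choline addition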
HDAC3 inh – HDAC3 deacetylase inhibitors, primary screen, biochemical, fluorescence, cell-free homogeneous | actives 0.15% (n = 320,000) | Histone deacetylase 3 (Homo sapiens), O15379 | inhibition, % at 8.3 µM | recombinant HDAC3, fluorogenic peptide/trypsin coupled; in the data active means inhibition above about 26%, passing the limit was not always enough
ANO1 block – TMEM16A chloride channel inhibitors, primary screen, cell-based, HTS; normalized B-score (activity score, 25-100; higher = stronger inhibition) at 10 µM; actives 1.2% (n = 310,000); HEK293 TMEM16A/YFP iodide influx fluorescence, ionomycin; Anoctamin-1 (Mus musculus), Q8BHY3; AID 588511, 2011;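 active means ratio plate-corrected score three or more library SD toward inhibition, starting fluorescence score within five deviations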;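 further: score derived from kinetic fluorescence span divided by baseline fluorescence per well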
ANO1 activ – TMEM16A chloride channel activators or potentiators, primary screen, cell-based, HTS; B-score at 10 µM; actives 0.3% (n = 340,000); HEK293 TMEM16A/YFP-H148Q/I152L, iodide quench fluorescence; stronger effect = lower value;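 active means fluorescence-ratio B-score plate-corrected deviation score at least 3 library SD below zero, with starting fluorescence score within 5 deviations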;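 further: channel opened by trigger with iodide after compound preincubation; score built on the fluorescence ratio of max minus min over baseline; more negative score means more quench and so TMEM16A activation or potentiation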
CHT inh conf – CHT inhibitors, confirmation, cell-based, membrane potential dye, duplicate; shares compounds with CHT block; CHT-expressing cells, choline membrane potential dye; LV-to-AA substituted CHT, HEK293 cells; CHT activity remaining % of control (stronger effect = lower value), % at 10 µM; actives 70% (n = 2,400); AID 493221, 2011;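 active means choline transporter activity left, mean of duplicates at 10 µM, below buffer-only control mean minus 3 SD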;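 further: depolarization triggered by choline at its EC90 following an EC20 pre-addition; 0% = hemicholinium-3 full block and 100% = buffer-only control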
HEK293 CHT ctr – membrane potential effects in parental HEK293, counter-screen for CHT inhibitor project, cell-based, membrane potential dye; actives 4% (n = 2,400); shares compounds with CHT block; choline response; active = decrease or increase beyond buffer ±3SD; membrane potential ratio readout (active if shifted either direction beyond buffer ±3SD; no single direction) at 10 µM;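 further: parental cells lack the transporter so any hit is non-specific; ratio is peak minus trough fluorescence over baseline after EC90 choline challenge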
* = called active by the depositor. An excerpt weighted towards active compounds, which were near 3.2% of everything screened.

For CNc1oc(-c2ccc(F)cc2)nc1S(=O)(=O)c1ccccc1 the results were PHOSPHO1 block 8, CHT PAM inactive, CHT block inactive, HDAC3 inh 0, ANO1 block inactive and ANO1 activ inactive.
NC(=O)SCC(=O)Nc1ccc(Cl)cc1 was read as PHOSPHO1 block 41, CHT PAM inactive, CHT block inactive, HDAC3 inh inconclusive, ANO1 block inactive and ANO1 activ inactive.
`O=C(CC(CC(=O)c1ccc(Cl)cc1)c1ccccc1C(=O)O)c1ccc(Cl)cc1` gave PHOSPHO1 block 19, CHT PAM inactive, CHT block -5.8*, HDAC3 inh -2, ANO1 block inactive, ANO1 activ inactive, CHT inh conf 40%* and HEK293 CHT ctr inactive.
`CC1=CC(C)C(CN(CCC[N+](C)(C)C)C(=O)Nc2ccccc2)C(C)C1` (centres undefined) gave PHOSPHO1 block 37, CHT PAM inactive, CHT block inactive, HDAC3 inh 3, ANO1 block inactive and ANO1 activ inactive.
Screening CCc1ccc(NC(=S)N(CCCN2CCOCC2)Cc2ccccn2)cc1 returned PHOSPHO1 block 9, CHT PAM inactive, CHT block inactive, HDAC3 inh 5, ANO1 block inactive and ANO1 activ inactive.
Screening CSCCC(NC(=O)c1ccccc1)C(=O)Nc1ccc(C)cc1 (centres undefined) returned PHOSPHO1 block 6, CHT PAM inactive, CHT block -7.5*, HDAC3 inh -2, ANO1 block inactive, ANO1 activ inactive, CHT inh conf 70%* and HEK293 CHT ctr inactive.
`CN1CCC(NC(=O)NC2CCCCC2)CC1` gave PHOSPHO1 block 28, CHT PAM inactive, CHT block inactive, HDAC3 inh 4, ANO1 block inactive and ANO1 activ inactive.
COc1cc2ccccc2cc1C(=O)O was read as PHOSPHO1 block -34, CHT PAM inactive, CHT block inactive, HDAC3 inh 4, ANO1 block inactive and ANO1 activ inactive.
For COc1cc2c(cc1OC)C(c1c(Cl)cccc1Cl)NC(=O)C2 (centres undefined) the results were PHOSPHO1 block 40, CHT PAM inactive, CHT block -5.4*, HDAC3 inh 1, ANO1 block inactive, ANO1 activ inactive, CHT inh conf inactive and HEK293 CHT ctr inactive.
`CCc1nnc(NS(=O)(=O)c2ccc(NC(=O)c3cc(Cl)ccc3Cl)cc2)s1` gave PHOSPHO1 block 8, CHT PAM inactive, CHT block -6.1*, HDAC3 inh 2, ANO1 block inactive, ANO1 activ inactive, CHT inh conf 30%* and HEK293 CHT ctr inactive.
`COc1ccc(C)c2sc(N(CCN(C)C)C(=O)/C=C/c3cccs3)nc12` gave PHOSPHO1 block 54, CHT PAM inactive, CHT block inactive, HDAC3 inh 12, ANO1 block inactive and ANO1 activ inactive.
CC(=O)Oc1cc(C)cc2oc(=O)cc(-c3ccccc3)c12 was read as PHOSPHO1 block 34, CHT PAM inactive, CHT block inactive, HDAC3 inh 3, ANO1 block inactive and ANO1 activ inactive.
`CCn1c(=O)cc(OCC(=O)NC(C)c2ccc3c(c2)OCCO3)c2ccccc21` (centres undefined) gave PHOSPHO1 block -2, CHT PAM inactive, CHT block -9.5*, HDAC3 inh 0, ANO1 block inactive, ANO1 activ inactive, CHT inh conf 18%* and HEK293 CHT ctr inactive.
`Clc1ccccc1OCc1nc(-c2ccncc2)no1` gave PHOSPHO1 block -5, CHT PAM inactive, CHT block -6.4*, HDAC3 inh 1, ANO1 block inactive, ANO1 activ inactive, CHT inh conf 16%* and HEK293 CHT ctr -11*.
For O=C(NC1CC1)c1cc2c(s1)CS(=O)(=O)C2 the results were PHOSPHO1 block 16, CHT PAM inactive, CHT block inactive, HDAC3 inh 0, ANO1 block inactive and ANO1 activ inactive.
`Cc1ccccc1-c1cc(C(=O)Nc2sc(C)c(C)c2C(N)=O)c2ccccc2n1` gave PHOSPHO1 block 56, CHT PAM inactive, CHT block inactive, HDAC3 inh 3, ANO1 block inactive and ANO1 activ inactive.
`CCOc1ccc(NC(=O)CSc2nnc(C)n2Cc2ccccc2)cc1` gave PHOSPHO1 block -3, CHT PAM inactive, CHT block inactive, HDAC3 inh 0, ANO1 block inactive and ANO1 activ inactive.
`CCN(CC)S(=O)(=O)c1ccc2c(c1)c(=O)c(C(=O)NCCN(C)CCc1ccccc1)cn2C` gave PHOSPHO1 block 7, CHT PAM inactive, CHT block inactive, HDAC3 inh 3, ANO1 block inactive and ANO1 activ inactive.
For CC(C)(C)C(=O)Nc1scc(-c2ccc(-c3ccccc3)cc2)c1C(=O)O the results were PHOSPHO1 block 36, CHT PAM inactive, CHT block -7.5*, HDAC3 inh 3, ANO1 block inactive, ANO1 activ inactive, CHT inh conf 37%* and HEK293 CHT ctr inactive.
Screening COc1cc(OC)cc(C(=O)NC(=S)NNC(=O)[C@H]2C[C@@H]2c2ccccc2)c1 returned PHOSPHO1 block 34, CHT PAM inactive, CHT block -6.8*, HDAC3 inh 5, ANO1 block 100*, ANO1 activ inactive, CHT inh conf 53%* and HEK293 CHT ctr inactive.
Screening CC(NC(=O)c1cccc(OC2CCN(C(=O)C3CC3)CC2)c1)c1ccc(F)cc1 (centres undefined) returned PHOSPHO1 block 26, CHT PAM inactive, CHT block -6.3*, HDAC3 inh -19, ANO1 block inactive, ANO1 activ inactive, CHT inh conf 38%* and HEK293 CHT ctr inactive.
COc1cc2c(cc1OC)C(COc1ccccc1OC)N(C(=O)C(C)C)CC2 (centres undefined) was read as PHOSPHO1 block -2, CHT PAM inactive, CHT block inactive, ANO1 block inactive and ANO1 activ inactive.
